The values that follow come from PubChem BioAssay (NCATS).

The source made the active and inactive calls. No rule for the calls is given here. Some results are limits rather than exact numbers.
Potency is read from the fitted curve at half-maximal effect.

The experiment relates to HIV-1 nucleocapsid protein NCp7 (binding to TG oligonucleotide). Nature of the experiment: HIV Nucleocapsid (AID 346).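 Also: potency is for inhibitors that block NC binding and lower polarization.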 The note with it: HIV-1 NC / fluorescein-TGTGTGTG probe, fluorescence polarization. A digest of the protocol: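 HIV-1 NC (100 nM) binding to fluorescein-labelled ssDNA TG4xF (10 nM) in Hepes pH 7.5, 250mM NaCl, 1uM ZnCl2, TCEP and 2-mercaptoethanol; compounds pin-transferred, 1 hr room temperature, fluorescence polarization read on CCD imager.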
For orientation: Fluorescence polarisation rises when a labelled molecule tumbles more slowly, as on binding a larger partner.
Consider `Cc1noc(C)c1C(=O)N1CCC2(CC1)CN(c1ccccn1)C2`, for which the Potency was > 20 µM (inactive).

Consider `COc1cccc(Cn2c(=O)c(-c3cccs3)nc3cnc(N4CCNCC4)nc32)c1`, for which the Potency is > 20 µM (inactive).

Turning to `COc1ccc2[nH]cc(CCNc3nc(-c4ccc(C(=O)N(C)C)cc4)nc4ccccc34)c2c1`, the Potency was > 20 µM (inactive).

In the case of `O=S(=O)(c1ccccc1)N1CCC[C@@]2(CCN(C(c3ccccc3)c3ccccc3)C2)C1`, the Potency was > 20 µM (inactive).

Regarding `Cc1nc2cncnc2n(Cc2ccccc2Cl)c1=O`, the Potency was > 20 µM (inactive).

`COc1ccccc1CNc1cc(-c2ccccc2Cl)ncn1`: the Potency was > 20 µM (inactive).

`Cc1noc(C)c1-c1nccc(N2CCNCC2)n1`: the Potency was > 20 µM (inactive).

`COCCn1c(=O)c(-c2ccc(F)cc2)nc2cnc(Oc3ccccc3)nc21`: the Potency was > 20 µM (inactive).

`CN(C)Cc1ccccc1-c1cc(NC2CC2)ncn1`: the Potency was > 20 µM (inactive).

For `O=c1cnc2cnc(Oc3cccc(Cl)c3)nc2n1C[C@H]1CCCO1`, the Potency is > 20 µM (inactive).

Consider `COc1ccc2[nH]cc(CCNc3cc(-c4cccnc4)ncn3)c2c1`, for which the Potency is > 20 µM (inactive).

Take `Cc1nc2cnc(N(C)C)nc2n(Cc2cccs2)c1=O`: the Potency was > 20 µM (inactive).

In the case of `Cc1noc(C)c1C(=O)N1CCC2(CCN(Cc3ccncc3)CC2)CC1`, the Potency is > 20 µM (inactive).

`O=c1c(-c2ccccc2)nc2cncnc2n1Cc1ccc(F)cc1`: the Potency was > 20 µM (inactive).

For `COc1ccccc1CNc1ncncc1-c1ccccc1Cl`, the Potency was > 20 µM (inactive).

As for `CCNc1ncc2nc(-c3cn(C)c4ccccc34)c(=O)n(C)c2n1`, the Potency was > 20 µM (inactive).

Consider `O=C(c1cnccn1)N1CCC2(CCCN(Cc3nccs3)C2)CC1`, for which the Potency was > 20 µM (inactive).

As for `CS(=O)(=O)Nc1cccc(-c2cc(NCc3cccs3)ncn2)c1`, the Potency is > 20 µM (inactive).

For `CCNc1ncc2nc(C)c(=O)n(C3CC3)c2n1`, the Potency was > 20 µM (inactive).

For `CC(C)NC(=O)N1CCC2(CC1)CCN(C(=O)c1csnn1)CC2`, the Potency was > 20 µM (inactive).

Consider `CC(=O)NCCNc1ncnc2ccc(-c3c(C)noc3C)cc12`, for which the Potency was > 20 µM (inactive).

In the case of `COc1ccc(CNc2ncnc3ccc(-c4cccnc4)cc23)c(OC)c1`, the Potency is > 20 µM (inactive).

On to `CN1CCN(c2nc(-c3ccoc3)nc3ccccc23)CC1`, for which the Potency was > 20 µM (inactive).

With `COc1ccc(-n2c(=O)c(-c3ccc(F)cc3)nc3cnc(N4CCNCC4)nc32)cc1`, the Potency was > 20 µM (inactive).

`CC(=O)NCCNc1ncnc2ccc(-c3ccccc3C#N)cc12`: the Potency was > 20 µM (inactive).

Take `N#CCCn1c(=O)c(CCc2ccccc2)nc2cnc(OCc3ccccc3)nc21`: the Potency was > 20 µM (inactive).

Regarding `O=c1c(-c2ccc(F)cc2)nc2cnc(N3CCNCC3)nc2n1Cc1cccs1`, the Potency is > 20 µM (inactive).

On to `N#Cc1ccc(CN2CCCC3(CCN(C(=O)c4ccco4)CC3)C2)cc1`, for which the Potency is > 20 µM (inactive).

As for `CC(C)NC(=O)N1CCC2(CC1)CCN(C(=O)c1cc(C(F)(F)F)cc(C(F)(F)F)c1)CC2`, the Potency was > 20 µM (inactive).

As to `CCNc1ncc2nc(CCc3ccccc3)c(=O)n(CCOC)c2n1`, the Potency is > 20 µM (inactive).

Regarding `COc1cccc(Nc2ncc3nc(-c4cn(C)c5ccccc45)c(=O)n(CCC#N)c3n2)c1`, the Potency was > 20 µM (inactive).

In the case of `COc1ccccc1CN1CCC2(CC1)CCN(S(=O)(=O)c1ccccc1)CC2`, the Potency is > 20 µM (inactive).

With `c1ccc(-c2cccc(N3CC4(CCNCC4)C3)c2)cc1`, the Potency is > 20 µM (inactive).

Consider `N#CCCn1c(=O)c(-c2ccccc2)nc2cnc(N3CCNCC3)nc21`, for which the Potency was > 20 µM (inactive).

As to `COc1ccc(NC(=O)N2CCC3(CC2)CCN(S(=O)(=O)c2ccccc2)CC3)cc1`, the Potency was > 20 µM (inactive).

As to `COc1ccc(-c2nc3cnc(Oc4ccccc4)nc3n(C3CC3)c2=O)cc1`, the Potency is > 20 µM (inactive).

For `COCC(=O)N1CCC2(CC1)CN(Cc1nccs1)C2`, the Potency is > 20 µM (inactive).

In the case of `COc1cccc(Cn2c(=O)cnc3cnc(N4CCN(C)CC4)nc32)c1`, the Potency was > 20 µM (inactive).

Consider `CN1CCN(c2ncc3nc(-c4ccccc4)c(=O)n(-c4ccccc4)c3n2)CC1`, for which the Potency was > 20 µM (inactive).

In the case of `COc1ccc(C(=O)N2CCC3(CCCN(Cc4ccccc4)C3)CC2)cc1`, the Potency is > 20 µM (inactive).
